Measured values as given in PubChem BioAssay (EPA / NIEHS).
Several values for one entry are separate records, joined by “and”; a condition that tells them apart may be missing. Equal values may be shown once. Results filed as inconclusive are left out. Some compounds were tested as several samples or in several runs, with calls that do not always agree. Activity calls are given as the source filed them. The calls were made as follows, unless noted: active = hit-call score of the fitted dose curve at least 0.9, where 1 is the maximum; inconclusive = response in the unintended direction; inactive = score below 0.9.

Tests used:
[1] = test system: turtle Androgen Receptor (AR), gene 101947425; assay: ATG_trAR_XSP2: Attagene TRANS-FACTORIAL Multi-Species (XSP2) HepG2 Assay for turtle Androgen Receptor (AR) (AID 2283815);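 as to AC50: potency for gain of reporter signal meaning activation above DMSO baseline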
Outline: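 HepG2 cells transiently transfected with GAL4-UAS reporter units for chimeric NR-Gal4 receptors; 24 h dosing in presence of 3 nM 6-alpha-fluorotestosterone and 1.5 nM norgestrel. Reporter mRNA by RT-PCR and capillary electrophoresis, gain of signal versus DMSO.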

[2] = molecular target: zebrafish Estrogen Receptor (ER1), esr1 (gene 259252) (UniProt P57717); assay: ATG_zfER1_XSP2: Attagene TRANS-FACTORIAL Multi-Species (XSP2) HepG2 Assay for zebrafish Estrogen Receptor (ER1) (AID 2283816)
Outline: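 HepG2 cells transiently transfected with a GAL4-UAS reporter and a chimeric zebrafish ER1-Gal4 construct, dosed 24 h. Reporter mRNA quantified by RT-PCR, labelling, HpaI digestion and capillary electrophoresis, relative to DMSO.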

[3] = molecular target: chicken Estrogen Receptor (ERa), ESR1 (gene 396099) (UniProt P06212); assay: ATG_chERa_XSP2: Attagene TRANS-FACTORIAL Multi-Species (XSP2) HepG2 Assay for chicken Estrogen Receptor (ERa) (AID 2283817);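 also: actives raise reporter signal above DMSO so AC50 reflects ER activation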
Outline: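 Transiently transfected HepG2 cells expressing chimeric chicken ERa-GAL4 reporter units, dosed 24 h with 3 nM 6-alpha-fluorotestosterone and 1.5 nM norgestrel present. Reporter mRNA measured by RT-PCR and capillary electrophoresis; gain-of-signal fitted relative to DMSO.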

[4] = test system: zebrafish Estrogen Receptor (ER2a), gene 317734; assay: ATG_zfER2a_XSP2: Attagene TRANS-FACTORIAL Multi-Species (XSP2) HepG2 Assay for zebrafish Estrogen Receptor (ER2a) (AID 2283818);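 also: hits raise reporter mRNA so AC50 reflects activation of zebrafish ER2a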
Outline: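 HepG2 cells transiently transfected with GAL4-UAS reporter units and chimeric zebrafish ER2a-Gal4, exposed 24 h; medium contains 3 nM 6-alpha-fluorotestosterone and 1.5 nM norgestrel. Reporter mRNA quantified by RT-PCR, HpaI digestion, capillary electrophoresis; gain versus DMSO.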

[5] = test system: chicken Androgen Receptor (AR), gene 422165; assay: ATG_chAR_XSP2: Attagene TRANS-FACTORIAL Multi-Species (XSP2) HepG2 Assay for chicken Androgen Receptor (AR) (AID 2283819);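 also: hits raise reporter mRNA above DMSO so potency is for activation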
Outline: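 HepG2 cells transiently transfected with chicken AR–GAL4 chimeric reporter constructs, stimulated with 3 nM 6-alpha-fluorotestosterone plus 1.5 nM norgestrel, dosed 24 h. Reporter mRNA quantified by RT-PCR and capillary electrophoresis; gain of signal fitted versus DMSO.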

[6] = molecular target: human Androgen Receptor (AR), AR (gene 367) (UniProt P10275); assay: ATG_hAR_XSP2: Attagene TRANS-FACTORIAL Multi-Species (XSP2) HepG2 Assay for human Androgen Receptor (AR) (AID 2283820)
Outline: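 HepG2 cells transiently transfected with GAL4-UAS reporter units driven by chimeric NR-Gal4 proteins, stimulated with 3 nM 6-alpha-fluorotestosterone plus 1.5 nM norgestrel. Reporter mRNA quantified 24 h after dosing by RT-PCR and capillary electrophoresis; gain-of-signal versus DMSO.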

[7] = test system: frog Estrogen Receptor (ER), gene 398734; assay: ATG_frER1_XSP2: Attagene TRANS-FACTORIAL Multi-Species (XSP2) HepG2 Assay for frog Estrogen Receptor (ER) (AID 2283821);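 also: hits raise reporter mRNA above DMSO baseline so potency means agonist or activator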
Outline: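 HepG2 cells transiently transfected with GAL4-UAS reporter units expressing a chimeric frog ER-Gal4 protein; 24 h exposure. Reporter mRNA quantified by RT-PCR, fluorescent labelling and capillary electrophoresis; gain of signal fitted against DMSO baseline.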

[8] = test system: zebrafish Estrogen Receptor (ER2b), gene 317733; assay: ATG_zfER2b_XSP2: Attagene TRANS-FACTORIAL Multi-Species (XSP2) HepG2 Assay for zebrafish Estrogen Receptor (ER2b) (AID 2283823);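 also: fitted upward as reporter gain over DMSO so potency reflects activation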
Outline: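 Read-out: fluorescent reporter mRNA, measured by RT-PCR then capillary electrophoresis after HpaI digestion. HepG2 cells carried transiently transfected multi-reporter TRANS constructs (NR-Gal4 chimeras); 24 h chemical exposure; activity scored upward versus DMSO control.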

[9] = test system: frog Androgen Receptor (AR), gene 399456; assay: ATG_frAR_XSP2: Attagene TRANS-FACTORIAL Multi-Species (XSP2) HepG2 Assay for frog Androgen Receptor (AR) (AID 2283824);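 also: actives raise reporter signal above DMSO so AC50 reflects agonist-like induction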
Outline: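 HepG2 cells transiently transfected with GAL4-UAS reporter units and frog (Xenopus laevis) AR-Gal4 chimera; reporter mRNA measured 24 h after dosing by RT-PCR and capillary electrophoresis. Gain of signal fitted relative to DMSO baseline.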

[10] = test system: frog Estrogen Receptor (ER2), gene 100174814; assay: ATG_frER2_XSP2: Attagene TRANS-FACTORIAL Multi-Species (XSP2) HepG2 Assay for frog Estrogen Receptor (ER2) (AID 2283828)
Outline: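 HepG2 cells transiently transfected with multiplexed GAL4-UAS reporter units expressing chimeric frog ER2–Gal4 protein; reporter mRNA measured 24 h after chemical dosing by RT-PCR, fluorescent labeling and capillary electrophoresis. Gain-of-signal fitted relative to DMSO baseline.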

[11] = molecular target: mouse Peroxisome Proliferator-activated Receptor gamma (PPARg), Pparg (gene 19016) (UniProt P37238); assay: ATG_mPPARg_XSP2: Attagene TRANS-FACTORIAL Multi-Species (XSP2) HepG2 Assay for mouse Peroxisome Proliferator-activated Receptor gamma (PPARg) (AID 2283830);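 also: hits are gains in reporter mRNA above DMSO so AC50 marks activation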
Outline: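 HepG2 cells transiently transfected with GAL4-UAS reporter units for chimeric NR-Gal4 proteins including mouse PPARg, exposed 24 h; medium contained 3 nM 6-alpha-fluorotestosterone and 1.5 nM norgestrel. Reporter mRNA quantified by RT-PCR, HpaI digestion and capillary electrophoresis, vs DMSO.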

[12] = molecular target: Nuclear receptor subfamily 1 group I member 2 (Mus musculus) (UniProt O54915); assay: ATG_mPXR_XSP2: Attagene TRANS-FACTORIAL Multi-Species (XSP1) HepG2 Assay for mouse Pregnane X Receptor (PXR) (AID 2283831)
Outline: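 HepG2 cells transiently transfected with GAL4-UAS reporter units expressing chimeric NR-GAL4 proteins; reporter mRNA measured 24 h after dosing by RT-PCR with 6-FAM labelling and capillary electrophoresis, gain of signal relative to DMSO.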

[13] = molecular target: zebrafish Thyroid Hormone Receptor alpha (TRa), thraa (gene 30670) (UniProt Q98867); assay: ATG_zfTRa_XSP2: Attagene TRANS-FACTORIAL Multi-Species (XSP1) HepG2 Assay for zebrafish Thyroid Hormone Receptor alpha (TRa) (AID 2283832);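 also: actives raise zebrafish TRa-Gal4 reporter transcript above DMSO baseline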
Outline: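 Chimeric receptor-Gal4 activity was assessed in transfected human liver HepG2 cells 24 h after dosing, using reporter transcript levels detected by RT-PCR and capillary electrophoresis. DMSO served as baseline.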

[14] = test system: zebrafish Peroxisome Proliferator-activated Receptor gamma (PPARg), gene 557037; assay: ATG_zfPPARg_XSP2: Attagene TRANS-FACTORIAL Multi-Species (XSP2) HepG2 Assay for zebrafish Peroxisome Proliferator-activated Receptor gamma (PPARg) (AID 2283833);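 also: actives increase reporter signal over DMSO so AC50 reflects activation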
Outline: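 HepG2 cells transiently transfected with GAL4-UAS reporter units expressing a zebrafish PPARg–GAL4 chimera; compound exposure 24 h. Reporter mRNA quantified by RT-PCR with fluorescent labelling and capillary electrophoresis; gain of signal fitted relative to DMSO baseline.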

[15] = test system: turtle Thyroid Hormone Receptor, alpha (TRa), gene 101949057; assay: ATG_trTRa_XSP2: Attagene TRANS-FACTORIAL Multi-Species (XSP1) HepG2 Assay for turtle Thyroid Hormone Receptor, alpha (TRa) (AID 2283834);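 also: hits raise reporter mRNA over the DMSO baseline so AC50 marks activators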
Outline: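 HepG2 cells transiently transfected with multiplexed GAL4-UAS reporter units expressing chimeric NR-Gal4 proteins were dosed for 24 hours. Reporter mRNA was quantified by RT-PCR with 6-FAM labelling and capillary electrophoresis, gain of signal scored against DMSO.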

[16] = ATG_M_61_XSP2: Attagene TRANS-FACTORIAL Multi-Species (XSP2) HepG2 Assay for M61 Transcription Factor (Internal Marker) (AID 2283835; active = hit-call score of the fitted dose curve at least 0.9, where 1 is the maximum; inactive = score below 0.9;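 also: active means a rise in signal above the DMSO baseline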)
Outline: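 HepG2 cells transiently transfected with multiple GAL4-UAS reporter units; reporter mRNA measured 24 h after dosing by RT-PCR, fluorescent labelling and capillary electrophoresis. Medium contained 3 nM 6-alpha-fluorotestosterone and 1.5 nM norgestrel; internal marker, DMSO baseline.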

[17] = molecular target: GAL4 Transcription Factor (Internal Marker), GAL4 (gene 855828) (UniProt P04386); assay: ATG_GAL4_XSP2: Attagene TRANS-FACTORIAL Multi-Species (XSP2) HepG2 Assay for GAL4 Transcription Factor (Internal Marker) (AID 2283814);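 also: GAL4 reporter mRNA background control in MRTU transfected cells not a receptor target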
Outline: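 HepG2 cells transiently transfected with GAL4-UAS reporter units, stimulated with 3 nM 6-alpha-fluorotestosterone plus 1.5 nM norgestrel, dosed 24 h. Reporter mRNA by RT-PCR/capillary electrophoresis; gain-of-signal fit versus DMSO, background control.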

[18] = ATG_M_19_XSP2: Attagene TRANS-FACTORIAL Multi-Species (XSP2) HepG2 Assay for M32 Transcription Factor (Internal Marker) (AID 2283822)
Outline: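 Internal background marker in a multi-species nuclear receptor TRANS panel: transfected HepG2 cells exposed 24 h, with 3 nM 6-alpha-fluorotestosterone and 1.5 nM norgestrel present. Readout is RT-PCR of reporter transcripts resolved by capillary electrophoresis, gain-of-signal versus DMSO.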

[19] = test system: zebrafish Androgen Receptor (AR), gene 100005148; assay: ATG_zfAR_XSP2: Attagene TRANS-FACTORIAL Multi-Species (XSP2) HepG2 Assay for zebrafish Androgen Receptor (AR) (AID 2283825);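 also: hits raise reporter mRNA above DMSO so AC50 reflects agonist-type gain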
Outline: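 Zebrafish AR–GAL4 chimera transiently expressed with GAL4-UAS reporter in HepG2 cells, co-stimulated with 3 nM 6-alpha-fluorotestosterone and 1.5 nM norgestrel; 24 h dosing, reporter mRNA read by RT-PCR/capillary electrophoresis versus DMSO.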

[20] = molecular target: Peroxisome proliferator-activated receptor gamma (Homo sapiens) (UniProt P37231); assay: ATG_hPPARg_XSP2: Attagene TRANS-FACTORIAL Multi-Species (XSP2) HepG2 Assay for human Peroxisome Proliferator-activated Receptor gamma (PPARg) (AID 2283829);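 also: actives raise reporter mRNA above DMSO so AC50 reflects PPARg activation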
Outline: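 HepG2 cells transiently transfected with multiplexed GAL4-UAS reporter units for chimeric NR-Gal4 receptors, dosed 24 h. Reporter mRNA quantified by RT-PCR, 6-FAM labeling, HpaI digestion and capillary electrophoresis; gain-of-signal fitted against DMSO baseline.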

Measured: AC50

zebrafish Thyroid Hormone Receptor alpha (TRa), thraa (gene 30670), sequence (Q98867 whole entry, looked up, the tested form may be a part): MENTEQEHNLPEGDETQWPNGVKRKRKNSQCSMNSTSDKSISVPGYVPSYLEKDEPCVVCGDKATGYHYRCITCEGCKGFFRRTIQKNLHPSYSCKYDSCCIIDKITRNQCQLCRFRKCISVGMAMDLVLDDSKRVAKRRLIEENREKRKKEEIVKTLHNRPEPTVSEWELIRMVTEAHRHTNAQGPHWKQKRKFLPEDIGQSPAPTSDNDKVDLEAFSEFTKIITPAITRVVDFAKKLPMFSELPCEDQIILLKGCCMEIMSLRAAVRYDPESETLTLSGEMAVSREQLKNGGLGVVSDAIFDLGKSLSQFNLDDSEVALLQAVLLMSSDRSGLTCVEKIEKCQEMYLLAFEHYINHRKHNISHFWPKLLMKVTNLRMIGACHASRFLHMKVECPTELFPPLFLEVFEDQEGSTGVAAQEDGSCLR
mouse Peroxisome Proliferator-activated Receptor gamma (PPARg), Pparg (gene 19016), sequence (P37238 whole entry, looked up, the tested form may be a part): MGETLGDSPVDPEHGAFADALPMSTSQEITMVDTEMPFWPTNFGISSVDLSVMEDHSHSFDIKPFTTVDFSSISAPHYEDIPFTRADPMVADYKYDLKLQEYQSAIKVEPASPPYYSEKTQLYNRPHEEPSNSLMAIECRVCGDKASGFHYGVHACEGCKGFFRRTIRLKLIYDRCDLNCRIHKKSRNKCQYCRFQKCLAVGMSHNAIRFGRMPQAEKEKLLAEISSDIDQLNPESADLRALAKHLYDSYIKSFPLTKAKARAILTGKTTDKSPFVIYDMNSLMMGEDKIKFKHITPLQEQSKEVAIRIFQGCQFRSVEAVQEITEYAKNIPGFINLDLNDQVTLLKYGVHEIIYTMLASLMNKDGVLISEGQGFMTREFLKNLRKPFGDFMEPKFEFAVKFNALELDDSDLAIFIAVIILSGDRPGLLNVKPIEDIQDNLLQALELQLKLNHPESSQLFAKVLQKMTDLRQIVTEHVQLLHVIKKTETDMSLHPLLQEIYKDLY
Nuclear receptor subfamily 1 group I member 2 (Mus musculus), sequence (O54915 whole entry, looked up, the tested form may be a part): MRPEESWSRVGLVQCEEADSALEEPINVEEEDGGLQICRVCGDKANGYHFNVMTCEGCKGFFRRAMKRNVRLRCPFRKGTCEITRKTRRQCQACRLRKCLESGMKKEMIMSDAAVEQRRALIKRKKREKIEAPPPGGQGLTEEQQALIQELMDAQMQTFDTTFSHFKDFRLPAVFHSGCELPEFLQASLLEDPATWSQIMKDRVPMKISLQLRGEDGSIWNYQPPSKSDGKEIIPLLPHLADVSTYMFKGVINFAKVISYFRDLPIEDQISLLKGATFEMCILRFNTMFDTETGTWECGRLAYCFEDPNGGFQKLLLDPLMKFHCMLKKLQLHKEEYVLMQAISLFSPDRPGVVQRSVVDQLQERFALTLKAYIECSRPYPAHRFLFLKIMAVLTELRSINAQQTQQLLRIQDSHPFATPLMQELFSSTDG
chicken Estrogen Receptor (ERa), ESR1 (gene 396099), sequence (P06212 whole entry, looked up, the tested form may be a part): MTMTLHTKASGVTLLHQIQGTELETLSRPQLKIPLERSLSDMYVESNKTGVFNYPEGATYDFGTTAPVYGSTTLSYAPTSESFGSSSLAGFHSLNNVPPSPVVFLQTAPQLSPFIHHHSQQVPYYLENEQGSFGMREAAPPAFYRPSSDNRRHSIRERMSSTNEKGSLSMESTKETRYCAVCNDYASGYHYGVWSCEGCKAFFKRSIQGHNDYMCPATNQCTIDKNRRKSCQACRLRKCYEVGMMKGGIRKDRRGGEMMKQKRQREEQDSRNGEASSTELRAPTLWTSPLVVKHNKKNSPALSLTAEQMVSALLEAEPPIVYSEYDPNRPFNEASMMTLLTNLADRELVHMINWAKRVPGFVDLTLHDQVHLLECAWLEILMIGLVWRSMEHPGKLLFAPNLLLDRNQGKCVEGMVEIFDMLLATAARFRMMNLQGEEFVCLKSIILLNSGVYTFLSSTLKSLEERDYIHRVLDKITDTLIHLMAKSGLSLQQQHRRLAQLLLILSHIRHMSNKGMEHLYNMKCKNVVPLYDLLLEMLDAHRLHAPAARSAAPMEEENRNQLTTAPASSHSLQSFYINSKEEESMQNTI
human Androgen Receptor (AR), AR (gene 367), sequence (P10275 whole entry, looked up, the tested form may be a part): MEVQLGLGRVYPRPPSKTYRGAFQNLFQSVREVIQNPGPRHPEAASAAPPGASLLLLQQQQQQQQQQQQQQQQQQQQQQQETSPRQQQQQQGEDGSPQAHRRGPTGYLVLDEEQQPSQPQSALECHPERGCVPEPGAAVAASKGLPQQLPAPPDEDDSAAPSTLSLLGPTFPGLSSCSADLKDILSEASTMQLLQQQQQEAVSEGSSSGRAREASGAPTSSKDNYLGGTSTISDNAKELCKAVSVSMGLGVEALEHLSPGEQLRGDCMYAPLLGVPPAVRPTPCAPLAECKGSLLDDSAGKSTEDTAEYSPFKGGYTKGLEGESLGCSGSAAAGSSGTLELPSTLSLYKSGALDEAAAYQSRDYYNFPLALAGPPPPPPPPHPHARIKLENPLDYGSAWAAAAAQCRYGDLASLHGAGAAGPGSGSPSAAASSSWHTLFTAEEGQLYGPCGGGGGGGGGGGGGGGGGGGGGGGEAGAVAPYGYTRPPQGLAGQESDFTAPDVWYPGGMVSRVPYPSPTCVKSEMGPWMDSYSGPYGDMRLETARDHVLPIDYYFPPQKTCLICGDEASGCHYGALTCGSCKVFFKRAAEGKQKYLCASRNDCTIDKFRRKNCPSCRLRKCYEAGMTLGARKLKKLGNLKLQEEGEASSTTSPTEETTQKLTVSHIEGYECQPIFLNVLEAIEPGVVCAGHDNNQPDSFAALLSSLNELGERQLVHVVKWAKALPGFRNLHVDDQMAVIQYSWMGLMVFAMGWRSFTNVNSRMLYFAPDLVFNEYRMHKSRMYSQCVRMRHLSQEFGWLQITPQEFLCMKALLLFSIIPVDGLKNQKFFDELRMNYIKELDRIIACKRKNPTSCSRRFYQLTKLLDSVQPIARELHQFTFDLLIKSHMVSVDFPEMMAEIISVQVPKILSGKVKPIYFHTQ
zebrafish Estrogen Receptor (ER1), esr1 (gene 259252), sequence (P57717 whole entry, looked up, the tested form may be a part): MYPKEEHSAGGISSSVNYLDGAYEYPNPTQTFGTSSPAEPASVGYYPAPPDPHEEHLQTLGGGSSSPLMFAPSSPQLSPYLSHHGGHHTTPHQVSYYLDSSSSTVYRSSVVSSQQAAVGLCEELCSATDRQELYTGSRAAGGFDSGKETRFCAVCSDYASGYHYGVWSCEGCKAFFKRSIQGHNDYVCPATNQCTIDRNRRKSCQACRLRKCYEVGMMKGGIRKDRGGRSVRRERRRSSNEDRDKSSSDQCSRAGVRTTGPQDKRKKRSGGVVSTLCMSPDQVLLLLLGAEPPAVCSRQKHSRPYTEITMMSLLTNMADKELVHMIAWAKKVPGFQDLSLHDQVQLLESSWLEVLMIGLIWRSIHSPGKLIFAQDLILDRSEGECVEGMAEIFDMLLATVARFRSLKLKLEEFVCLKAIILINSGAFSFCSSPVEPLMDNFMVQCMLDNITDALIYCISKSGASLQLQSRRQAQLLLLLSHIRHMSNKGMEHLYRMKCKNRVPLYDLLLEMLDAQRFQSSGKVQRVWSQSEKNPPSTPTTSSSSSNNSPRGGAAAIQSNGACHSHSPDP
Peroxisome proliferator-activated receptor gamma (Homo sapiens), sequence (P37231 whole entry, looked up, the tested form may be a part): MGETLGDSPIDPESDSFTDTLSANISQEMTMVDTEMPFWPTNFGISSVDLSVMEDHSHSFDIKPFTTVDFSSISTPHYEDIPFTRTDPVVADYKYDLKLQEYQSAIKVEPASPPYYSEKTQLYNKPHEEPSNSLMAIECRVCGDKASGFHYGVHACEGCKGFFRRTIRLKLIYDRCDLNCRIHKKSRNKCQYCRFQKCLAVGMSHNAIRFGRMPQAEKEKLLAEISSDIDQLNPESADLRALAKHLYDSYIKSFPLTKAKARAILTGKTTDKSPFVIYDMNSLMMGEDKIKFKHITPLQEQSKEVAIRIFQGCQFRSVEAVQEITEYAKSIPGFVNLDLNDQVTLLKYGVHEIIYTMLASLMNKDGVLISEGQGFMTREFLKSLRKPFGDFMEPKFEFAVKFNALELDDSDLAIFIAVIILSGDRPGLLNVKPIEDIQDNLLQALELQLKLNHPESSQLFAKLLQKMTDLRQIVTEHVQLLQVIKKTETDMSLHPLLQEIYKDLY
GAL4 Transcription Factor (Internal Marker), GAL4 (gene 855828), sequence (P04386 whole entry, looked up, the tested form may be a part): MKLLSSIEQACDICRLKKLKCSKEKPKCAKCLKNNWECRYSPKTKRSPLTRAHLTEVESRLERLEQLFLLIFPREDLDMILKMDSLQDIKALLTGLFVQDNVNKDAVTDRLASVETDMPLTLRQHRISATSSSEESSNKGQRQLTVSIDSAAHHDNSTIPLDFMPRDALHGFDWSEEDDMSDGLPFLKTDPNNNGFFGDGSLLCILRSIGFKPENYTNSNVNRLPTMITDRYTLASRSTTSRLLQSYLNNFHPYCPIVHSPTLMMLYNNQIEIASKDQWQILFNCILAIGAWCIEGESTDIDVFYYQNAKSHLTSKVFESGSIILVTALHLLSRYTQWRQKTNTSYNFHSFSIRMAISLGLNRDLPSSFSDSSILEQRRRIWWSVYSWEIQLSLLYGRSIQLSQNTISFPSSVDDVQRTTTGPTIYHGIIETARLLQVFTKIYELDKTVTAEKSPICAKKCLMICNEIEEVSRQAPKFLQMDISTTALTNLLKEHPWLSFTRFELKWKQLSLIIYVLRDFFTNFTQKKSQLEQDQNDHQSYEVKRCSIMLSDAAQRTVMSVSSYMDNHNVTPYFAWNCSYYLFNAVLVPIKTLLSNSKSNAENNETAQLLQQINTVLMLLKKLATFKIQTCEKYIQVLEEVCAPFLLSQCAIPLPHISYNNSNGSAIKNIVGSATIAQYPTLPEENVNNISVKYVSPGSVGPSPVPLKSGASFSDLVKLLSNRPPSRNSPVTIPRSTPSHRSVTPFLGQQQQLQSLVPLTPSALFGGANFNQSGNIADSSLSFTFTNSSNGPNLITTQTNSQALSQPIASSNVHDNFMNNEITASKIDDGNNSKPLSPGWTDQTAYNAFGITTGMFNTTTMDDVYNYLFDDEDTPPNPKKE

O=c1cc(-c2ccccc2)oc2cc(O)cc(O)c12
inactive: [2] | [5] | [6] | [7] | [9] | [13] | [14] | [15] | [16]
active: [1] 1410 nM | [2] 6380 nM | [3] 7.18 µM and 2.51 µM | [4] 6.82 µM and 2.26 µM | [5] 1510 nM | [6] 23800 nM | [8] 14.2 µM and 5.28 µM | [9] 1190 nM | [10] 4.67 µM and 2.26 µM | [11] 7.92 µM and 1.57 µM | [12] 12.3 µM and 25.9 µM

CN(C)C(=N)N=C(N)N
not listed: [2] | [3] | [6] | [7] | [9] | [12] | [16]
inactive: all other assays above

CN(CCOc1ccc(CC2SC(=O)NC2=O)cc1)c1ccccn1 (configuration not stated)
inactive: [7] | [10] | [14] | [16]
